Assay outcomes (PubChem BioAssay)
In the library only some 19% were active in any assay of this set; here they are far more common.
IL1B secr inh: inflammasome signaling inhibition, IL-1 beta readout. hit rate 4.7% among 360,000. THP-1 LPS/ATP IL-1B secretion, AlphaLISA, 16 h; hits give low values. AID 743279. activity change, % at 57.5 µM; in the data active = activity change below about -50%; inconclusive = mostly about -30% to -49%
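THP-1 cells pretreated 1 hr with compounds (up to 57.5 uM final), then stimulated with LPS (250 ng/mL final) plus ATP (1.25 mM final); secreted IL-1B measured by AlphaLISA after 16 hr, decreased signal indicating inhibition.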
DT40 TDP1 CPT: growth inhibition of DT40 Tdp1-/-;hTDP1 cells with camptothecin (screen for TDP1 inhibitors). chicken DT40 Tdp1-/-;hTDP1 cells + 20 nM CPT, ATP luminescence, 48 h. Potency, µM (highest dose often 46.2 µM), for inactives: at the top dose activity change, negative = growth inhibition, actives largely listed as inhibitors. hit rate 12% among 420,000; note: potency is the fitted concentration of half-maximal effect; nearly all actives have a fitted effect of over 55% in size
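Chicken DT40 Tdp1-/- cells complemented with human TDP1, 400 cells/well, exposed to compounds plus 20 nM camptothecin for at least 48 h at 37 C; viability read as ATP content by CellTiter-Glo luminescence.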
HT1080NT lethal: kills 2HG-producing HT-1080-NT fibrosarcoma cells. hit rate 1.6% among 360,000. AID 686970. Potency, µM (top dose mostly 46.1 µM), for the others: at the top dose activity, negative = less viability, usual class: cytotoxic. HT-1080-NT fibrosarcoma viability, CellTiter-Glo ATP luminescence, 48 h;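 note: NT is the 2HG producing partner of a matched IDH1 knockdown line; potency is the fitted concentration of half-maximal effect; 0% = DMSO-treated cells and -100% = media-only wells without cells; nearly all actives have a fitted effect of over 55% in size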
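Read-out is CellTiter-Glo luminescence after 10 minutes at room temperature, following 48 hours' compound treatment of HT-1080-NT cells (750 cells/well, RPMI, 5% FBS, 37 degrees C).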
TDP1 cell noCPT: qHTS for Inhibitors of human tyrosyl-DNA phosphodiesterase 1 (TDP1): qHTS in cells in absence of CPT; Potency, µM (highest dose often 46.2 µM), inactives show at the highest dose activity change, negative = growth inhibition, most hits filed as inhibitors; hit rate 15% among 420,000; DT40 Tdp1-/- hTDP1 cells, no CPT, ATP luminescence, 48 h; note: potency is the fitted concentration of half-maximal effect; nearly all actives have a fitted effect of over 55% in size
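Cells were dispensed at 400 per well, compounds added by pin tool, plates incubated ≥48 hr at 37 °C, then CellTiter-Glo added for 30 min at room temperature before luminescence reading. Line: DT40 Tdp1-/- complemented with hTDP1; camptothecin omitted.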
HT1080 IDH1KD tx: kills HT-1080 cells with IDH1 knockdown. HT-1080 IDH1 knockdown viability, ATP luminescence, 48 h. Potency, µM (titrated, usually from 46.1 µM), inactives show at the highest dose activity, negative = toxicity, hits mostly cytotoxic. hit rate 2% among 360,000. AID 686971;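 note: potency is the fitted concentration of half-maximal effect; 0% = DMSO wells and -100% = cell-free medium wells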
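IDH1KD HT-1080 cells, 750/well, RPMI + 5% FBS; compound pinned after 2 h settling; 48 h, 37 °C; CellTiter-Glo luminescence; % activity normalised to DMSO and no-cell wells; curves fitted, classed by r2 and efficacy.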
* hit, by the source's call; ? = inconclusive; · = not tested or not shown; [ ] = another dose, or the depositor's remark. Unless noted, calls come from the whole dose curve; as a rule, active = well fitted curve in the direction sought with a large enough effect; inconclusive = small, poorly fitted or top-dose-only effect, or another doubt; inactive = no such curve, though single readings can be large; an effect the other way counts as inactive or inconclusive. Unless noted, % is set by controls: 0 for no effect and ±100 for the full control effect.

SMILES | IL1B secr inh | DT40 TDP1 CPT | HT1080NT lethal | TDP1 cell noCPT | HT1080 IDH1KD tx
Cc1ccc(S(=O)(=O)Oc2ccccc2-c2ccccc2)cc1 | 45 | 16µM* | ? | 13µM* | 16µM*
CCn1c(C)c(C)c2cc(C(=O)N3CCc4ccccc4C3)ccc21 | 26 | ? | ? | 15µM* | 16µM*
O=C1c2ccccc2C(=O)N1CCc1csc(-c2cccc(F)c2)n1 | -21 | -29% | -7% | 1% | -10%
CCC1(C2CCN(C(=O)c3cc(C)cc(C)c3)CC2)NC(=O)N(CCc2scnc2C)C1=O (stereo unspecified) | · | -5%[9.04 µM] | · | -17% | ·
CN[C@@H]1[C@@H](O)[C@@H](O[C@@H]2[C@@H](O)[C@H](OC3OC(CN)=CCC3N)[C@@H](N)C[C@H]2N)OC[C@]1(C)O (stereo partly specified) | · | -12%[21.1 µM] | · | -10%[21.1 µM] | ·
COc1ccc(-n2nc(C(=O)N3CCN(c4ccccc4OC)CC3)c3c4ccccc4n(C)c3c2=O)cc1 | · | -6% | · | 3% | ·
COc1ccc(Sc2ccc(NC(=O)c3ccccc3Cl)cc2C#N)cc1 | -11 | ? | ? | 13µM* | ?
Cc1nn(C)cc1C(C(=O)NC1CCCCC1)N(C(=O)Cc1cccs1)c1ccc(Cl)cc1 (stereo unspecified) | 1 | 2.9µM* | -4% | 6.5µM* | -24%
Cc1ccc(C(=O)NC(C)c2ccc(-n3ccnc3)cc2)o1 (stereo unspecified) | -18 | 17% | 7% | 1% | 3%
COc1ccc(C(=O)NCCc2nnc(SCC(=O)Nc3ccccc3F)n2C)cc1 | 0 | -10% | 1% | 3% | 3%
O=[N+]([O-])c1ccccc1S(=O)(=O)NCc1cccnc1 | -7 | 8.9µM* | 25% | 21µM* | 0%
O=C(COC(=O)c1ccc(O)cc1O)Nc1nnc(-c2ccccc2)o1 | 12 | -6% | 4% | 5% | 3%
CC1(C(=O)Nc2ccc(Cl)c(Cl)c2)CCN1C(=O)CC1CCCC1 (stereo unspecified) | -7 | 26µM* | 16% | ? | 12%
Cc1ccc(CNC(=O)CCc2c(C)nc3c4c(C)cc(C)nc4nn3c2C)cc1 | · | -18% | · | -25% | ·
CCOC(=O)c1ccc(Nc2nc(N)c3cc(OC)c(OC)cc3n2)cc1 | -10 | 7.3µM* | -2% | 21µM* | 0%
COc1ccc(C2C(C(=O)Nc3ccc4c(c3)OCCO4)c3ccccc3C(=O)N2C)cc1 (stereo unspecified) | 13 | -1% | -5% | ? | -1%
Oc1ccccc1-c1nc(NC2CCCC2)c2ccccc2n1 | -12 | 2% | ? | -24% | ?
CCOc1ccc(NC(=O)CN2C(=O)CSc3ccc(S(=O)(=O)N4CCCC4)cc32)cc1 | ? | ? | -1% | ? | 2%
N#Cc1ccc(-c2ccc(OCC(=O)NN=Cc3ccncc3)cc2)cc1 | 36 | ? | 2% | ? | 6%
CC(=O)c1sc(Nc2ccccc2)nc1C | 29 | -20% | 6% | -15% | 7%
COc1ccc(F)cc1-c1cc(NC=O)c2ncc(-c3cccc(C(=O)N(C)C)c3)n2c1 | -15 | ? | ? | 23µM* | -23%
Oc1ccc(-c2ccccc2)cc1CN1CCCCCC1 | -26 | ? | ? | 18µM* | -15%
CC(C)Cn1c2nc3ccccc3nc2c2c(=O)n(CCN3CCOCC3)cnc21 | -56* | ? | -1% | ? | -6%
CS(=O)(=O)c1nc(S(=O)(=O)c2ccc(Cl)cc2)c(NCc2ccccn2)s1 | ? | 4% | -6% | ? | -7%
O=C(c1ccc2c(=O)n(Cc3ccc4c(c3)OCO4)c(=S)[nH]c2c1)N1CCN(Cc2ccccc2)CC1 | · | ? | -6% | ? | -7%
SMILES | IL1B secr inh | DT40 TDP1 CPT | HT1080NT lethal | TDP1 cell noCPT | HT1080 IDH1KD tx
CCN1C(=O)CC(N2CCN(c3ccc(Cl)cc3)CC2)C1=O (stereo unspecified) | -18 | -4% | 8% | -4% | 11%
CCN(CC)c1cc(C)c2cc(NC(=O)c3cccs3)ccc2n1 | · | 16µM* | ? | 23µM* | -1%
O=C(Nc1nccs1)c1ncc(Cl)c(Cl)c1Cl | -56* | 21µM* | ? | 15µM* | -25%
O=C(NCC(c1ccc(F)cc1)N1CCOCC1)c1nn(-c2ccccc2)c(=O)c2ccccc12 (stereo unspecified) | 27 | ? | -3%[9.24 µM] | 21µM* | 0%
CCC1Oc2ccc(C)cc2N(CC(=O)NCc2cccc(OC)c2)C1=O (stereo unspecified) | -8 | ? | 4% | 10µM* | 9%
O=C(/C(=C/O)N=Nc1ccccc1)c1cccs1 | -74* | ? | 16µM* | ? | ?
COC(=O)c1c(-c2cccs2)csc1NC(=O)c1ccc(C(C)C)cc1 | · | ? | · | 15µM* | ·
CCCCc1ccc(NC(=O)c2ccc(N(C)S(C)(=O)=O)cc2)cc1 | 34 | -20% | ? | -41% | -14%
CCCCc1nc2ccc(S(=O)(=O)O)cc2[nH]1 | 1 | 7% | 9% | 10% | 0%
CC1CCCN(C(=O)COc2ccc(-c3ccccc3)cc2)C1 (stereo unspecified) | ? | ? | -16% | 15µM* | -10%
COC(=O)c1cc(S(=O)(=O)n2nc(C)c(Br)c2C)c(Cl)cc1Cl | -85* | 26µM* | ? | 15µM* | ?
CC(=O)c1c2c3c(cccc3n(C)c1=O)C(=O)c1ccccc1-2 | 10 | 0% | -1% | -6% | -1%
CCOC1=C2CN(S(=O)(=O)c3ccc(C)cc3)[C@@H](c3cccs3)C[C@H]2[C@H]2C(=O)N(c3ccccc3)C(=O)[C@H]2C1 | 6 | 2% | 10% | 12% | 17%
CN(C)CCCOc1ccc(-c2cc3nc(NCc4cccnc4)n(C)c(=O)c3s2)cn1 | -15 | ? | ? | 18µM* | -17%
COc1ccc(OC)c(S(=O)(=O)NCCc2ccccc2)c1 | -3 | ? | 9% | -16% | -3%
CCC1=C[C@@H]2CN(C1)Cc1c([nH]c3ccccc13)[C@@](C(=O)OC)(c1cc3c(cc1OC)N(C)[C@H]1[C@@](O)(C(=O)OC)[C@H](OC(C)=O)[C@]4(CC)C=CCN5CC[C@]31[C@@H]54)C2 | · | 0.06µM* | · | 0.053µM* | ·
CS(=O)(=O)c1nc([N+](=O)[O-])nn1CCCc1ccccc1 | -103* | 6.5µM* | ? | 13µM* | ?
C[C@@]12C(=O)N(c3ccc(C(F)(F)F)cc3)C(=O)N1[C@@H]1c3ccccc3OC[C@@H]1[C@H]2c1ccccc1 | 0 | 7.3µM* | 8% | 10µM* | 2%
CCOc1ccc(OCC(O)CNC2CCN(Cc3ccccc3)CC2)cc1 (stereo unspecified) | ? | 5.8µM* | ? | 9.2µM* | ?
COc1ccc(N2CC(NC(=O)/C=C\c3ccccc3)CC2=O)cc1OC (stereo unspecified) | · | 2% | · | -10% | ·
